Results taken from PubChem BioAssay (NCATS).
Results filed as inconclusive are left out. The source made the active and inactive calls. Calls follow the shape of the dose curve; as a rule, active = well fitted activation curve with a large enough effect; inconclusive = small, poorly fitted or top-dose-only effect; inactive = flat fitted curve, though single readings scatter.

test: Primary redox qHTS assay for identification of artifact compounds. (AID 1845223); settings: Amplex Red/HRP redox cycling with DTT, fluorescence; series mostly up to 53.8 µM; redox activity (% of DA3003): at the top concentration;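 also: 0% = DMSO and 100% = reference compound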
Method in brief: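 Amplex Red (25 uM) and HRP (250 mU/mL) in HBSS, with compounds for 15 min, then 250 uM DTT for 30 min, room temperature, dark. Fluorescence 525/598 nm read; normalized to DMSO and 10 uM DA3003; Hill fit.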

| Structure (SMILES) | redox activity (% of DA3003) |
| --- | --- |
| O=C(Cc1c(F)cccc1F)Nc1cc(OCc2ccc(Cl)cc2)ccn1 | -1.67% (inactive) |
| COc1ccc(NC(=O)c2ccc(C(=N)N(C)C)cc2)c(C(=O)Nc2ccc(Cl)cn2)c1 | -0.437% (inactive) |
| CC(=O)O[C@@H]1CC2C(/C=C(\C)C(=O)[C@@]3(O)C[C@@H](C)[C@H](OC(=O)c4ccccc4)C3/C=C/1C)C2(C)C (stereo not given in full) | 11.7% [at 25.6 µM] (inactive) |
| C[C@@H]1CC[C@]2(C(=O)O)CC[C@]3(C)C(=CCC4[C@@]5(C)CC[C@H](O)[C@](C)(C(=O)O)C5CC[C@]43C)C2[C@]1(C)O (stereo not given in full) | -16.9% [at 25.6 µM] (inactive) |
| O=C1C[C@]23C=CCN4CCC5c6cc7c(cc6N1[C@@]5(CC2)C43)OCO7 (stereo not given in full) | 5.26% (inactive) |
| CCOC(=O)CCNc1cc(N2CCc3ccccc3CC2)nc(-c2cccnc2)n1 | 7.32% (inactive) |
| CCC(CC)C(=O)OC12C(OC(=O)C(C)C)C(C)C3(O)C(C=C(CO)CC4(O)C(=O)C(C)=CC43)C1C2(C)C (stereo not given) | 17.1% [at 25.6 µM] (inactive) |
| C=C1C(=O)O[C@@H]2C[C@@]3(C)CCCC(=C)[C@]3(O)C[C@H]12 | -8.17% (inactive) |
| COc1ccc([C@H]2Cc3cccc(O)c3C(=O)O2)cc1OC | 0.532% (inactive) |
| CC(C)(C)c1ccc(-c2nc3c(N4CCN(Cc5ccc6nccnc6c5)CC4)cccc3[nH]2)cc1 | -0.176% (inactive) |
| O=C(Nc1ccn(Cc2ccc(O)cc2C(F)(F)F)n1)c1c(F)cccc1F | 5.77% (inactive) |
| COc1cc(F)c(C(C)C)cc1-c1ccc(C(F)(F)F)cc1CN1C(=O)OC(c2cc(C(F)(F)F)cc(C(F)(F)F)c2)C1C (stereo not given) | -5.3% (inactive) |
| C=C1C(=O)O[C@@H]2/C=C(\C)CC/C=C(\C)CC[C@@H]12 | 3.79% (inactive) |
| C=C1C(=O)O[C@@H]2C[C@H](C)[C@@H]3CC(=O)C(C)=C3C[C@H]12 | 2.68% (inactive) |
| Cn1c(=O)c2c(ncn2Cc2ccc(C(C)(C)C)cc2)n(C)c1=O | 17.9% (inactive) |
| CC1CCCC(O)CCC/C=C/c2cc(OS(=O)(=O)O)cc(O)c2C(=O)O1 (stereo not given) | 11.7% (inactive) |
| O=C(Nc1cccnn1)N1CCN(c2nccc(-c3ccc(F)c(F)c3)n2)CC1 | -0.0099% [at 114 µM] (inactive) |
| CC(=O)O[C@H]1CC[C@]2(C)[C@H]3CC[C@]4(C)Oc5oc(C)cc(=O)c5C[C@H]4[C@]3(C)CC[C@H]2C1(C)C | 13.3% [at 25.6 µM] (inactive) |

| Structure (SMILES) | redox activity (% of DA3003) |
| --- | --- |
| Nc1c(S(=O)(=O)c2ccccc2)c2nc3ccccc3nc2n1-c1ccc(F)cc1 | 1.45% (inactive) |
| N#Cc1ccc2ncnc(NCCc3ccccc3)c2c1 | -7.56% (inactive) |
| COc1ccc2nc(-c3cc(OC)c(OC)c(OC)c3)cc(C(=O)NCC(=O)Nc3ccc(C(C)=O)cc3)c2c1 | 3.75% (inactive) |
| CC(=O)OC(C)(C)/C=C/C(=O)[C@](C)(O)[C@H]1C(O)C[C@@]2(C)[C@@H]3CC=C4[C@@H](C=C(O[C@@H]5O[C@H](CO)[C@@H](O)[C@H](O)[C@H]5O)C(=O)C4(C)C)[C@]3(C)C(=O)C[C@]12C (stereo not given in full) | 18.1% [at 25.6 µM] (inactive) |
| CCOC(=O)c1csc(Nc2ccc(Cl)cc2)n1 | -5.25% (inactive) |
| O=C(NCCN1CCN(c2cccc3ccc(O)cc23)CC1)c1ccc(F)cc1 | 15.4% (inactive) |
| C=C1CC[C@@H]2[C@](C)(CO)[C@H](O)CC[C@@]2(C)[C@@H]1CC(O)C1=CCOC1=O (stereo not given in full) | -15.2% (inactive) |
| CNc1nc(Nc2ccc(C(=O)N3CCOCC3)cc2OC)nc2[nH]cc(Cl)c12 | 4.12% (inactive) |
| CCC(=O)N1CCOc2c(cc(-c3ccc(OC)c(OC)c3)cc2OC[C@H]2CCCN(C)C2)C1 | 14.1% (inactive) |
| CCOc1cccc(NC(=O)c2ccc(N3CCCC3)c(C(F)(F)F)c2)c1 | -2.7% (inactive) |
| COCCN(C(=O)c1cc(OC)c(OC)c(OC)c1)c1nc(-c2ccccc2)cs1 | 1.94% (inactive) |
| C=C1C(=O)OC2/C=C(\COC(C)=O)CC/C=C(\C=O)CC(OC(=O)CC(C)C)C12 (stereo not given) | 1.4% [at 25.6 µM] (inactive) |
| C=CCCN1CCC2(CC1)CN(C(=O)c1c(F)cccc1F)c1ccc(Cl)cc12 | 7.96% (inactive) |
| CNCc1cc(-c2ccccc2F)n(S(=O)(=O)c2cccnc2)c1 | -9.96% (inactive) |
| C=C1C(=O)OC2C1CCC1(C)C(O)CC=C(C)C21 (stereo not given) | 6.35% (inactive) |
| CN1CCc2cc3c(cc2C(=O)Cc2cc4c(cc2C1)OCO4)OCO3 | -10.9% (inactive) |
| C[C@@H]1O[C@@H](O[C@H]2[C@@H](OC(=O)[C@]34CCC(C)(C)CC3C3=CCC5[C@@]6(C)C[C@H](O)[C@H](O[C@@H]7O[C@H](CO)[C@@H](O)[C@H](O)[C@H]7O[C@@H]7OC[C@@H](O)[C@H](O)[C@H]7O)[C@@](C)(C(=O)O)C6CC[C@@]5(C)[C@]3(C)CC4)OC[C@H](O)[C@@H]2O)[C@H](O)[C@H](O)[C@H]1O[C@@H]1OC[C@@H](O)[C@H](O)[C@H]1O (stereo not given in full) | 18.4% [at 11.5 µM] (inactive) |
